The values that follow come from PubChem BioAssay (NCATS).

Records with an inconclusive call do not appear. Calls of active or inactive are those of the source. Calls follow the shape of the dose curve; as a rule, active = well fitted cell-killing curve with a large enough effect; inconclusive = small, poorly fitted or top-dose-only effect, or effect the other way; inactive = no such curve, though single readings can be large or run the other way.
Potency is read from the fitted curve at half-maximal effect.

The test in a line: Quantitative High-Throughput drug screen in 47 multiple myeloma cell lines against the NCATS MIPE library collection: KMS12BM_JCRB cell viability assay (AID 1918971). Also: nearly all actives have a fitted effect of over 35% in size. To be noted: KMS12BM myeloma viability, CellTiter-Glo ATP, 48 h; series mostly up to 45.8 µM. The text has this:
PI: Beverly A. Mock Ph.D.
Laboratory of Cancer Biology and Genetics,
Center for Cancer Research, National Cancer Institute,
National Institute of Health, Bethesda, Maryland
Drug resistance and disease progression are common in multiple myeloma (MM) patients, underscoring the need for new therapeutic combinations. […] We hypothesized that effective combinations would reduce MYC expression and enhance p16 activity. […] These preclinical data identify potentially useful drug combinations for evaluation in drug-resistant MM and reveal potential mechanisms of combined drug sensitivity.
Described herein is the primary MIPE qHTS used to cherrypick compounds. Validated compounds were then further tested for potential synergistic activiy.
[1] Peat TJ, Gaikwad SM, Dubois W, Gyabaah-Kessie N, Zhang S, Gorjifard S, Phyo Z, Andres M, Hughitt VK, Simpson RM, Miller MA, Girvin AT, Taylor A, Williams D, D'Antonio N, Zhang Y, Rajagopalan A, Flietner E, Wilson K, Zhang X, Shinn P, Klumpp-Thomas C, McKnight C, Itkin Z, Chen L, Kazandijian D, Zhang J, Michalowski AM, Simmons JK, Keats J, Thomas CJ, Mock BA. Drug combinations identified by high-throughput screening promote cell cycle transition and upregulate Smad pathways in myeloma. Cancer Lett. 2023 Aug 1;568:216284. doi: 10.1016/j.canlet.2023.216284. Epub 2023 Jun 24. PMID: 37356470; PMCID: PMC10408729.
SEQUENCE No. (e.g., 1, 2, 3, etc.); […] (e.g., Cells, Incubation, Reagent, etc.); VALUE and DESCRIPTION.
1; Cells; 5 uL; white, solid bottom 1536-well Greiner assay plate.
2; Compounds; 23 nL; Kalypsis pin tool (Wako USA) equipped with a 1536-well pin head to transfer to the assay plates.
3; Incubation; 48 hours; 37C incubation.
4; Reagent;5uL; CellTiter Glo (Promega).
5; Detector; 425V; Luminescence; Viewlux PerkinElmer.
NOTES (numbers refer to Sequence numbers above)
1. The cell-based screening methods employed in this study were like those previously published. Briefly, the corresponding myeloma cell lines were screened in 1,536-well plates with 500 cells, 5-uL per well for inhibition of cell viability (assessed by measuring ATP levels with CellTiterGlo).
2. NCATS MIPE 4.0 library of approved and investigational drugs were added using the Kalypsis pin tool. Wells treated with DMSO only for 100% viability and media only wells for 0% viability were used as controls.
3. The assay plates were covered and incubated for 48 hours in a 37C, 5% CO2 incubator with controlled humidity.
4. After 48 hours, CellTilter-GloTM luminescent substrate mix (Promega) reagent was added to the assay plate and plates we incubated for 5 min at room temperature.
5. Signal was measured as median relative luminescence units on a ViewLux (PerkinElmer) multiplate reader.
[1] Heske CM, Davis MI, Baumgart JT, Wilson K, Gormally MV, Chen L, Zhang X, Ceribelli M, Duveau DY, Guha R, Ferrer M, Arnaldez FI, Ji J, Tran HL, Zhang Y, Mendoza A, Helman LJ, Thomas CJ. Matrix Screen Identifies Synergistic Combination of PARP Inhibitors and Nicotinamide Phosphoribosyltransferase (NAMPT) Inhibitors in Ewing Sarcoma. Clin Cancer Res. 2017 Dec 1;23(23):7301-7311. doi: 10.1158/1078-0432.CCR-17-1121. Epub 2017 Sep 12. PMID: 28899971; PMCID: PMC6636827.
For the molecule `CCCS(=O)(=O)Nc1ccc(F)c(C(=O)c2c[nH]c3ncc(-c4ccc(Cl)cc4)cc23)c1F`, the Potency is 20.9 µM (active). As to `NC(N)=NC(=O)c1nc(Cl)c(N)nc1N`, the Potency result is “inactive”. The figure for `CC(=O)NC(C)c1ccc(Oc2ccc(OC(C)C)cc2)cc1` (stereo not given) is 13.2 µM (active). In the case of `O=C(c1cc(Cc2n[nH]c(=O)c3ccccc23)ccc1F)N1CCN(C(=O)C2CC2)CC1`, the Potency result was “inactive”. For `O=C1CCCC2=C1C(c1[nH]ncc1Cl)N=C(Nc1nc3ccccc3o1)N2` (stereo not given), the Potency was 4.69 µM (active). Then `N[C@@H]1CONC1=O`, with “inactive”.

On to `Cc1ccnc(NS(=O)(=O)c2ccc(NC(=O)Nc3ccc(S(=O)(=O)Nc4nccc(C)n4)cc3)cc2)n1`, for which the Potency is 6.62 µM (active).

Consider `OCCn1cc(-c2cnc3nnn(Cc4ccc5ncccc5c4)c3n2)cn1`, for which the Potency is 18.7 µM (active). The figure for `CCc1cncnc1N1CCN(Cc2nc3ccc(C(F)(F)F)cc3[nH]2)CC1` is 14.8 µM (active). For the molecule `Cc1cn[nH]c1`, the Potency was 0.0132 µM (active). As to `CCOc1cc(N2CCC(O)CC2)ccc1Nc1ncc2c(n1)N(C)c1ccccc1C(=O)N2C`, the Potency was 11.8 µM (active).

Consider `Cc1cccc(-c2nn(C(=S)Nc3ccccc3)cc2-c2ccnc3ccccc23)n1`, for which the Potency is 14.8 µM (active).

Turning to `NC(=O)C1CCCc2c1[nH]c1ccc(Cl)cc21` (stereo not given), the Potency was 1.66 µM (active). Regarding `Cc1n[nH]c(C)c1Cc1sc2c(c1C(=O)N1C[C@H](O)CO1)c(=O)n(C)c(=O)n2CC(C)C`, the Potency is 2.64 µM (active). The entry for `O=C(O)CCc1ccc(NCc2cccc(Oc3ccccc3)c2)cc1` is “inactive”; for `CCN(c1ccccc1)c1cc(NC)[n+](C)c(C)n1` it is 14.8 µM (active). The figure for `Cc1csc(NC(=O)c2sc3nc4c(c(C(F)(F)F)c3c2N)CCC4)n1` is 16.6 µM (active); for `Nc1ccc(S(=O)(=O)Nc2ccnn2-c2ccccc2)cc1` it is “inactive”; for `CCn1cc(C(=O)O)c(=O)c2cc(F)c(N3CCNC(C)C3)c(F)c21` (stereo not given) it is “inactive”.

As to `O=C(O)[C@@H](c1ccc(OCc2ccc3ccccc3n2)cc1)C1CCCC1`, the Potency entry was “inactive”. `CC[C@@H](C)[C@H](NC(=O)[C@H](CC1CCCCC1)NC(=O)c1ccno1)C(=O)N1CCC2(CCc3ccccc32)CC1`: the Potency was 9.35 µM (active). `COc1ccc2c3n(c(=NC(=O)c4cccnc4)nc2c1OC)CCN3`: the Potency entry is “inactive”.

As to `CCN(CC)CCCC(C)Nc1ccnc2cc(Cl)ccc12` (stereo not given), the Potency result was “inactive”. Turning to `CN(C(=O)c1ccc(F)cc1C(F)(F)F)C1CCN(c2nnc(-c3ccnn3C)c3ccccc23)CC1`, the Potency result was “inactive”. `Cc1c(C)c2c(c(C)c1O)CCC(C)(COc1ccc(CC3SC(=O)NC3=O)cc1)O2` (stereo not given): the Potency result was “inactive”. Regarding `Cc1ccc(NC(=O)c2cccc(C(C)(C)C#N)c2)cc1Nc1ccc2ncn(C)c(=O)c2c1`, the Potency is 20.9 µM (active). As to `NCCc1ccc(O)c(O)c1`, the Potency was 7.43 µM (active).

As to `COc1ccccc1[C@H](c1cccc2ccccc12)[C@@](C)(C#N)C(=O)N1CCC(c2cccc(C(F)(F)F)c2)CC1`, the Potency was 2.35 µM (active).

Regarding `O=C(Nc1cccnc1)N1CCC(Cc2cccc(Oc3ccc(C(F)(F)F)cn3)c2)CC1`, the Potency is 13.2 µM (active). For `CC(C)C[C@H](NC(=O)[C@@H](O)[C@H](N)Cc1ccccc1)C(=O)O`, the Potency is 23.5 µM (active). Regarding `CCC(C)n1ncn(-c2ccc(N3CCN(c4ccc(OC[C@H]5CO[C@](Cn6cncn6)(c6ccc(Cl)cc6Cl)O5)cc4)CC3)cc2)c1=O` (stereo not given in full), the Potency is 3.32 µM (active). Turning to `NC(=O)c1ccc(-c2nc(-c3ccc4c(c3)OCCO4)c(-c3ccccn3)[nH]2)cc1`, the Potency entry is “inactive”. Consider `Oc1ccc(C2CNCCc3c2cc(O)c(O)c3Cl)cc1` (stereo not given), for which the Potency result is “inactive”. The figure for `COc1cccc2cc(-c3nc(C4CCC(C(=O)O)CC4)n4ncnc(N)c34)[nH]c12` (stereo not given) is 0.0743 µM (active); for `c1ccc(-c2nn3c(c2-c2ccnc4cc(OCCN5CCOCC5)ccc24)CCC3)nc1` it is 26.4 µM (active).

On to `NNCCc1ccccc1`, for which the Potency was 14.8 µM (active). Consider `Nc1nc2ccc(OC(F)(F)F)cc2s1`, for which the Potency was 16.6 µM (active). As for `Clc1ccc(Nc2nnc(Cc3ccncc3)c3ccccc23)cc1`, the Potency was 20.9 µM (active). For `CC(C)(N)C(=O)N[C@H](COCc1ccccc1)C(=O)N1CCC2(CC1)CN(S(C)(=O)=O)c1ccccc12`, the Potency was 14.8 µM (active). Then `COc1ccc([C@@H]2CC(=O)c3c(O)cc(O[C@@H]4O[C@H](CO[C@@H]5O[C@@H](C)[C@H](O)[C@@H](O)[C@@H]5O)[C@@H](O)[C@H](O)[C@@H]4O)cc3O2)cc1O`, with “inactive”.
